Experimental data taken from PubChem BioAssay (Tox21).
“And” between values parts separate entries of the source, which are not always exact repeats. Equal values may be shown once. Inconclusive results are not listed. A call without a number means that no potency is given here. Some compounds were tested as several samples or in several runs, with calls that do not always agree. The source made the active and inactive calls. Unless noted, calls come from the whole dose curve; as a rule, active = well fitted curve in the direction sought with a large enough effect in the repeat runs; inconclusive = weak or mixed curves; inactive = no such curve, though single readings can be large; an effect the other way counts as inactive or inconclusive.

Columns and labels:
[1] = qHTS assay to identify small molecule agonists of the vitamin D receptor (VDR) signaling pathway - cell viability counter screen (AID 743224); note: nearly all actives have a fitted effect of over 50% in size; note: potency is the fitted concentration of half-maximal effect
How it was run: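 VDR-bla cells, 4 h after plating, exposed to compounds for 16 h at 37C; viability then read in the same wells as CellTiter-Glo luminescence after 30 min at room temperature, following the bla FRET read.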

[2] = qHTS assay to identify small molecule antagonists of the vitamin D receptor (VDR) signaling pathway - cell viability counter screen (AID 743225); note: nearly all actives have a fitted effect of over 50% in size; note: potency is the fitted concentration of half-maximal effect
How it was run: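 Cells (VDR-UAS-bla HEK 293T) are plated, rested 4 h at 37C, dosed with compound and 3 nM final 1-alpha,25-dihydroxy vitamin D3, and incubated 16 h. Viability is taken from CellTiter-Glo luminescence in the reporter wells.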

[3] = qHTS assay to identify small molecule agonists of the NFkB signaling pathway - cell viability counter screen (AID 1159515; calls by dose curve; note: nearly all actives have a fitted effect of over 55% in size; note: potency is the fitted concentration of half-maximal effect)
How it was run: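 NFkB-bla ME-180 cells, 2,000/well, plated overnight at 37 C; compound added for 5 hr at 37 C. Viability read in the same wells as the bla reporter, by CellTiter-Glo luminescence after 30 min at room temperature.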

[4] = qHTS assay to identify small molecule agonists of the endoplasmic reticulum stress response signaling pathway - cell viability counter screen (AID 1159517; calls by dose curve; note: nearly all actives have a fitted effect of over 50% in size; note: potency is the fitted concentration of half-maximal effect)
How it was run: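 Cells, HeLa ESRE-bla; density, 1,500/well; dosing, 5 hr at 37 C, 5% CO2; readout, CellTiter-Glo luminescence after 30 min RT.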

[5] = qHTS assay to identify small molecule antagonists of the retinoid-related orphan receptor gamma (ROR-gamma) signaling pathway - cell viability counter screen (AID 1159520); note: nearly all actives have a fitted effect of over 50% in size; note: potency is the fitted concentration of half-maximal effect
How it was run: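 Cytotoxicity was read from cellular ATP (CellTiter-Glo luminescence) after 16 hr at 37 C with 1 uM doxycycline induction. The inducer was added 2 hr after compound transfer to Tet-on ROR gamma CHO cells.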

[6] = molecular target: Nuclear receptor ROR-gamma (Homo sapiens) (UniProt P51449); assay: qHTS assay to identify small molecule antagonists of the retinoid-related orphan receptor gamma (ROR-gamma) signaling pathway (AID 1159521; note: nearly all actives have a fitted effect of over 50% in size; note: potency is the fitted concentration of half-maximal effect)
How it was run: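 RORγ antagonism is scored from reduced reporter luminescence in Tet-on CHO cells. Induction used 1 uM final doxycycline hyclate for 16 h at 37 C, following a 2 h compound exposure.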

[7] = qHTS assay to identify small molecule agonists of the AP-1 signaling pathway - cell viability counter screen (AID 1159525; calls by dose curve; note: nearly all actives have a fitted effect of over 55% in size; note: potency is the fitted concentration of half-maximal effect)
How it was run: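 Luminescent ATP readout (Cell Titer Glo, 30 min RT), normalised to DMSO and tetra n-octyl ammonium bromide controls. Cells were ME-180 AP-1-bla in 0.5% dialyzed FBS Opti-MEM, with a 5 h, 37 °C compound exposure.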

[8] = qHTS assay to identify small molecule agonists of the AP-1 signaling pathway (AID 1159526; calls by dose curve)
[9] = qHTS assay to identify small molecule agonists of the RXR signaling pathway - cell viability counter screen (AID 1159529); note: nearly all actives have a fitted effect of over 50% in size; note: potency is the fitted concentration of half-maximal effect
How it was run: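 Cell viability is measured by CellTiter-Glo luminescence, 30 min at room temperature, in wells already read for beta-lactamase. Engineered HEK 293T cells (RXR-alpha-UAS-bla) are dosed 16 hr at 37 C. Tetraoctyl ammonium bromide serves as positive control.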

[10] = qHTS assay to identify small molecule antagonists of the retinoic acid receptor (RAR) signaling pathway (AID 1159552; note: nearly all actives have a fitted effect of over 50% in size; note: potency is the fitted concentration of half-maximal effect)
How it was run: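 Quantitative HTS in C3RL4 RARE-luciferase reporter cells. Compounds were added with 1 uM (final) retinol; luminescence was read after 6 hr.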

[11] = qHTS assay to identify small molecule agonists of the retinoic acid receptor (RAR) signaling pathway (AID 1159553); note: potency is the fitted concentration of half-maximal effect
How it was run: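 C3RL4 RARE-luciferase cells were seeded at 1,000/well and grown overnight at 37 C, then exposed to compounds for 6 hr at 37 C, 5% CO2. Luciferase reagent was added and luminescence was read after 30 min at room temperature.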

[12] = qHTS assay to identify small molecule antagonists of the retinoid acid receptor (RAR) signaling pathway - cell viability counter screen (AID 1159551); note: nearly all actives have a fitted effect of over 35% in size; note: potency is the fitted concentration of half-maximal effect
How it was run: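 C3RL4 RARE-luciferase cells, 1,000/well, incubated overnight, then dosed with compound plus 1 uM retinol (final). After 6 hr at 37 C, viability read by CellTiter-Glo ATP luminescence following 30 min at room temperature.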

[13] = molecular target: Retinoic acid receptor RXR-alpha (Homo sapiens) (UniProt P19793); assay: qHTS assay to identify small molecule agonists of the RXR signaling pathway (AID 1159527; calls by dose curve; note: nearly all actives have a fitted effect of over 35% in size)
Retinoic acid receptor RXR-alpha (Homo sapiens), sequence (P19793 whole entry, looked up): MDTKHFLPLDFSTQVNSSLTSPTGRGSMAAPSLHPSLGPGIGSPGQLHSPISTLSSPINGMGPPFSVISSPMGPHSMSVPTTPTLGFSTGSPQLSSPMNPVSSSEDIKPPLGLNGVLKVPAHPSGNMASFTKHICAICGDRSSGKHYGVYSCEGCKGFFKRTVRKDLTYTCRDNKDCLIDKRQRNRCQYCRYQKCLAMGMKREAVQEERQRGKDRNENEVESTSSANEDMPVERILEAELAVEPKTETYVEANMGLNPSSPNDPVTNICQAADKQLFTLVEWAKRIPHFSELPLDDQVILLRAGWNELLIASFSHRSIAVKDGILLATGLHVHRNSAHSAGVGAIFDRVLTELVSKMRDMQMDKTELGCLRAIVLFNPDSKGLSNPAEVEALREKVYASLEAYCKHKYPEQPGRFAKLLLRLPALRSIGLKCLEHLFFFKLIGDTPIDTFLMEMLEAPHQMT
How it was run: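 qHTS of the Tox21 10K library in GeneBLAzer RXR-alpha HEK 293T cells carrying a beta-lactamase reporter […]; 16 hr treatment, 9-cis retinoic acid as agonist control, FRET read-out.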

SMILES	Potency [1]	Potency [2]	Potency [3]	Potency [4]	Potency [5]	Potency [6]	Potency [7]	Potency [8]	Potency [9]	Potency [10]	Potency [11]	Potency [12]	Potency [13]
Nc1ccccc1C(=O)OCCc1ccccc1	inactive	inactive	inactive	inactive	inactive	inactive	inactive	inactive	inactive	inactive	173 nM (active) and 122 nM (active)	–	–
CCCCC(CC)CO[N+](=O)[O-] (stereo not drawn)	inactive	inactive	inactive	inactive	inactive	inactive	inactive	inactive	inactive	inactive	inactive	inactive	–
Nc1cccc2ccccc12	inactive	inactive	inactive	inactive	inactive	inactive	inactive	–	inactive	–	–	inactive	inactive
c1ccc2c(c1)-c1cccc3cccc-2c13	inactive	inactive	inactive	inactive	–	inactive	inactive	inactive	–	inactive	inactive	inactive	–
CCCCCCCCCCCC[N+](C)(C)CCOc1ccccc1	24.6 µM (active) and inactive	21.9 µM (active) and 21.3 µM (active)	13.8 µM (active) and inactive	15.5 µM (active) and 19 µM (active)	–	27.3 µM (active)	49 µM (active) and 23.9 µM (active)	–	8.71 µM (active) and 12 µM (active)	–	–	61.1 µM (active)	–
CCC(C)(C)c1ccc(O)c(C(C)(C)CC)c1	12.2 µM (active) and 11 µM (active)	12.2 µM (active) and 19.5 µM (active)	21.6 µM (active) and 21.9 µM (active)	15.3 µM (active) and 21.9 µM (active)	60.4 µM (active)	60.4 µM (active) and 48.6 µM (active)	12.2 µM (active) and 13.8 µM (active)	–	12.2 µM (active) and 12.3 µM (active)	24.3 µM (active)	–	53.9 µM (active) and 30.6 µM (active)	–
CC(C)(c1ccccc1)c1cc(-n2nc3ccccc3n2)c(O)c(C(C)(C)c2ccccc2)c1	inactive	inactive	inactive	inactive	–	inactive	inactive	inactive	inactive	inactive	inactive	inactive	inactive
CCNC(=O)NC(=O)/C(C#N)=N/OC	inactive	inactive	inactive	inactive	inactive	inactive	inactive	inactive	inactive	–	inactive	inactive	–
CCCBr	inactive	inactive	inactive	inactive	inactive	inactive	inactive	inactive	inactive	–	inactive	inactive	–
CCC[N+](CCC)(CCC)CCC	inactive	inactive	inactive	inactive	inactive	inactive	inactive	inactive	inactive	–	inactive	inactive	–
O=C(O)C(Cl)(Cl)Br	inactive	inactive	inactive	inactive	inactive	inactive	inactive	inactive	inactive	inactive	inactive	inactive	–
CCOP(=S)(OCC)SCSc1cc(Cl)ccc1Cl	inactive	inactive	inactive	inactive	inactive	inactive	inactive	inactive	inactive	inactive	inactive	inactive	–
O=C(O)c1cc(Cl)ccc1Cl	inactive	–	inactive	inactive	–	inactive	inactive	inactive	inactive	inactive	inactive	inactive	inactive
CCOC(=O)c1cn2nc(OP(=S)(OCC)OCC)cc2nc1C	inactive	inactive	inactive	inactive	–	inactive	inactive	inactive	inactive	inactive	–	inactive	–
C[CH2][Hg][S]c1ccccc1C(=O)O	1.23 µM (active) and 2.11 µM (active)	3.47 µM (active) and 4.25 µM (active)	3.47 µM (active) and 6.01 µM (active)	6.74 µM (active)	1.09 µM (active) and 1.68 µM (active)	611 nM (active) and 1.33 µM (active)	4.36 µM (active) and 3.79 µM (active)	–	1.23 µM (active) and 1.51 µM (active)	1.93 µM (active) and 2.66 µM (active)	–	13.7 µM (active) and 18.8 µM (active)	–
O=C(CCl)CCl	inactive	inactive	inactive	43.6 µM (active)	–	14.2 µM (active) and 12.2 µM (active)	inactive	–	inactive	–	–	inactive	–
Cc1cnc(C2=NC(C)(C(C)C)C(=O)N2)c(C(=O)O)c1 (stereo not drawn)	inactive	inactive	inactive	inactive	inactive	inactive	inactive	inactive	inactive	inactive	inactive	inactive	–
O=S(=O)(c1ccccc1)c1ccccc1	inactive	inactive	inactive	inactive	–	inactive	inactive	inactive	inactive	inactive	inactive	inactive	inactive
